Ten compounds from PubChem BioAssay (EPA / NIEHS) can be followed below.

Calls of active or inactive are those of the source. How the source made its calls: active means hit-call score of the fitted dose curve at least 0.9, where 1 is the maximum; inactive means score below 0.9.

This experiment is described as follows: Tanguay_ZF_120hpf_MORT: Oregon State University Tanguay Lab 120 Hour Post-fertilization zebrafish Assay for Mortality (AID 2284399). On the procedure:
Tanguay_ZF_120hpf is a whole embryo, multiplexed endpoint assay using zebrafish larvae exposed for 120 hours post fertilization on a 96-well plate.Tanguay_ZF_120hpf_MORT is one of one assay component(s) measured or calculated from the Tanguay_ZF_120hpf assay. It is designed to make measurements of zebrafish development as detected with brightfield microscopy of developing zebrafish embryos.Data from the assay component Tanguay_ZF_120hpf_MORT was analyzed into 1 assay endpoints. This assay endpoint, Tanguay_ZF_120hpf_MORT, was analyzed in the positive analysis fitting direction relative to DMSO as the negative control and baseline of activity. Using a type of viability reporter, gain-of-signal activity can be used to understand changes in developmentals as they relate to the whole embryo. To generalize the intended target to other relatable targets, this assay endpoint is annotated to the zebrafish development intended target family, where the subfamily is embryonic mortality.
Zebrafish husbandry: Tropical 5D wild-type adult zebrafish were housed in at an approximate density of 1000 per 100 gallon tank at the Sinnhuber Aquatic Research Laboratory, Oregon State University, Corvallis, OR. Each tank was kept at standard laboratory conditions of 28C on a 14-h light/10-h dark photoperiod in fish water consisting of reverse osmosis water supplemented with a commercially available salt (Instant Ocean). Spawning funnels were placed into the tanks the night prior, and embryos were collected and staged. To increase bioavailability, the chorion was enzymatically removed using pronase (63.6mg/ml, >/= 3.5U/mg, Sigma-Aldrich: P5147) at 4 hours post fertilization (hpf) using a custom automated dechorionator.Chemical exposures: Six hpf dechorionated embryos were placed 1 embryo per well in a 96-well plate prefilled with 90 ul of EM using automated embryo placement systems (AEPS). Ten microliters of each row of dilution plate 2 was added to 2 exposure plates. The final DMSO concentration used was 0.64% (vol/vol). Thirty-two embryos were also exposed to 5uM trimethyltin chloride (positive control). Plates were sealed to prevent evaporation and foil covered to reduce light exposure and kept in a 28C incubator. Embryos were statically exposed until 120 hpf. At 24 hpf, embryos were assessed for photomotor response using a custom photomotor response analysis tool (PRAT) and for developmental toxicity endpoints (MO24: mortality at 24 hpf, DP: developmental progression, SM: spontaneous movement, and NC: notochord distortion). At 120 hpf, locomotor activity was measured using Viewpoint Zebralab and assessed for 13 endpoints. Zebrafish acquisition and analysis program (ZAAP), a custom program designed to inventory, acquire, and manage zebrafish data, was used to collect developmental endpoints as either present or absent (i.e., binary responses were recorded). If mortality occurred for an embryo (at either 24 or 120 hpf), the non-mortality endpoints were not measured.
In the case of `FC(F)=C(F)C(F)(F)C(F)(F)C(F)(F)C(F)(F)C(F)(F)C(F)(F)F`, the call was inactive.
On to `C[Si](C)(C)C(F)(F)C(F)(F)C(F)(F)F`, for which the compound was classed as inactive.
Still for that read-out and setting: next, `OC(O)(C(F)C(O)(O)C(F)(F)F)C(F)(F)F`: “inactive”; `O=S(=O)(O)CCC(F)(F)C(F)(F)C(F)(F)C(F)(F)C(F)(F)C(F)(F)F`: “inactive”.
Same read-out and setting: as for `NCC(F)(F)C(F)(F)C(F)(F)C(F)(F)F`, the entry is “inactive”; as for `FC(F)(F)COC(OCC(F)(F)F)OCC(F)(F)F`, “inactive”; as for `FC(F)(F)C(F)(F)C(F)(F)C(F)(F)C(F)(F)C(F)(F)I`, “inactive”.
As to `FC(F)C(F)(F)COCC1CO1` (stereo not given), the result was inactive.
On the same count and under the same terms, as for `OCCC(F)(F)C(F)(F)C(F)(F)C(F)(F)F`, the entry is “inactive”.
As usually defined, the AC50 is the midpoint of the concentration-response curve, whichever way the signal moves. On to `O=C(Cl)C(F)(F)C(F)(F)C(F)(F)C(=O)Cl`, for which the AC50 is 57.6 µM (active).
